A selection: hits, their analogues and other compounds. The true share with any hit is near 3.3%.
CASP6 VEID inh = inhibitors of human caspase-6; P55212; purified caspase-6, Z-VEID-R110 cleavage fluorescence; inhibition, % at 12.5 µM; hit rate 0.53% among 350,000; AID 686996;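 active = mean inhibition across replicates at least about 35%, with every replicate also reaching that limit, limit read from the data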;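 note: 0% = median of neutral control wells and 100% = no fluorescence left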
FGF22 binding = binders of recombinant human FGF22 by thermal shift; Q9HCT0; hit rate 1.5% among 340,000; SYPRO orange fluorescence; percent of sucrose octasulfate shift, DMSO zero; activity (Tm shift, normalised), % at 9.99 µM;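 active = mean Tm shift, scaled 0 neutral to 100 positive control, at about 1.3% or above, every replicate too, limit read from the data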
Target sequence (Q9HCT0 whole entry, looked up): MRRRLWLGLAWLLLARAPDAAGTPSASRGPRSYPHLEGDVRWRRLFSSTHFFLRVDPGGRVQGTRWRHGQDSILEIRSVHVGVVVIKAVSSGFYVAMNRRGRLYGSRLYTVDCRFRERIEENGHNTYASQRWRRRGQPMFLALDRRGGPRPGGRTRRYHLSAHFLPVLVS
SIRT5 inh = blocks human SIRT5 desuccinylation of peptide; inhibition, % at 15 µM; Q9NXA8; hit rate 1.1% among 330,000; Purified SirT5, succinyl-peptide AMC, trypsin-coupled fluorescence; AID 652115; in the data active = inhibition above about 15%
Target sequence (Q9NXA8 whole entry, looked up): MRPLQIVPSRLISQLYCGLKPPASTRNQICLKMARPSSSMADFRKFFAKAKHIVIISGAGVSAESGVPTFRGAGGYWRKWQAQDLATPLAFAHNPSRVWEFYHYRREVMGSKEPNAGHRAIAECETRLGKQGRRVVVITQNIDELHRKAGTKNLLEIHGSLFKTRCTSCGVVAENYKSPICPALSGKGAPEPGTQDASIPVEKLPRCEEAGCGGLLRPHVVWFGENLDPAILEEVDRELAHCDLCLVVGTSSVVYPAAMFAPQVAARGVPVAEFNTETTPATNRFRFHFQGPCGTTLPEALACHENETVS
INS-1E GSIS act = GLuc luminescence reporter in INS-1E cells, primary screen for activators of glucose-dependent secretion of insulin; hit rate 0.61% among 370,000; AID 743287; activation, % at 16.6 µM; INS-1E GLuc reporter insulin secretion, 2-3 h;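 active = lowest replicate activation of at least 40%, so every replicate reaches that level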;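 note: 0% = median of neutral control wells and 100% = median of IBMX positive control wells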
ERAP1 inh = ERAP1 (human) enzyme inhibition. inhibition, % at 10.7 µM. Q9NZ08. recombinant ERAP1, Leu-AMC fluorescence, 60 min. AID 652197. hit rate 0.15% among 340,000;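 active = mean replicate inhibition of at least 30%, or all replicates individually reaching that 30% level; inactive = mean below 30% and not every replicate reaching it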;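 note: 0% = neutral control wells and 100% = L-leucinethiol positive control wells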
* marks the source's active call; other numbers are inactive results; nt = not tested or not shown.

SMILES | CASP6 VEID inh | FGF22 binding | SIRT5 inh | INS-1E GSIS act | ERAP1 inh
CC(C)(C)OC(=O)NCCCC[C@H](NC(=O)[C@H](Cc1c[nH]c2ccccc12)NC(=O)OCc1ccccc1)C(=O)O | 38.8* | -0.1 | -3.9 | -3.3 | -3.6
Fc1ccc(NC(=S)NCCc2ccccn2)cc1 | -2.8 | 43.6* | -4.1 | 0.5 | -0.4
C[C@H](CO)N1C[C@H](C)[C@@H](CN(C)C(=O)Nc2ccccc2)Oc2c(NS(=O)(=O)c3cccs3)cccc2C1=O | -0.9 | -0.3 | 24.5* | 7.1 | 1.1
O=C(c1[nH]c(C(F)(F)F)nc1-c1ccccc1)N1CCN(CCN2CCOCC2)CC1 | -9.7 | 0.0 | 5.4 | 1.7 | 2.4
C[C@H]1CN([C@@H](C)CO)S(=O)(=O)c2ccc(-c3cccc(F)c3)cc2O[C@H]1CN(C)S(=O)(=O)c1ccc(F)cc1 | 1.1 | 0.0 | 19.7* | -17.0 | -0.1
Cc1ccc(/C=C2\C(=O)ON=C2c2ccccc2)o1 | -0.5 | nt | 15.1* | -5.4 | -2.6
CCC(=O)N1[C@@H]2CN(S(=O)(=O)c3ccccc3)c3ccccc3[C@@H]2[C@@H]1CO | -2.8 | -0.3 | -3.4 | -2.8 | -1.3
C[C@@H]1CN([C@@H](C)CO)S(=O)(=O)c2ccc(C3=CCCCC3)cc2O[C@@H]1CN(C)S(=O)(=O)c1ccc(F)cc1 | 1.3 | 0.6 | 22.3* | 1.5 | 0.4
CCOc1ccc2nc(SCC(=O)Nc3cc(C)on3)c(C)cc2c1 | 6.2 | -0.2 | 80.9* | -3.1 | 1.5
S=C(NCc1ccccn1)Nc1ccccc1 | -0.1 | 44.0* | -0.4 | 9.2 | -1.9
COC1OC2COC(c3ccccc3)OC2C(OC(=O)c2ccccc2)C1OC(=O)c1ccccc1 (centres undefined) | -1.5 | 0.0 | 2.7 | -6.1 | -2.3
CC1=NN(C(N)=S)C(=O)C1N=Nc1cccc(C(=O)O)c1 (centres undefined) | -2.5 | 0.0 | 23.6* | nt | 5.1
CC(C)CC1C(=O)N(Cc2cn(CC3CCCCC3)nn2)CCS(=O)(=O)N1Cc1ccc(-c2ccc(Cl)c(Cl)c2)cc1 (centres undefined) | -2.5 | nt | 19.1* | 13.7 | 23.2
CCc1cnc(N2[C@H](C#N)[C@@H](c3ccc(C#CC(C)C)cc3)[C@@H]2CO)s1 | 0.0 | 0.5 | nt | -18.7 | -3.8
CCc1nnc(NC(=O)C(CC)c2ccccc2)s1 (centres undefined) | nt | nt | nt | -5.7 | nt
O=C(OCc1cccc([N+](=O)[O-])c1)c1cccnc1 | 2.0 | 43.1* | 0.8 | 15.5 | 0.1
CCn1nc(C)c(/C=C/C(=O)Nc2ccc(C)cc2C)c1C | 0.2 | nt | 36.9* | 11.0 | 0.9
N#CC1(NC(=O)CSc2nnc(COc3ccccc3F)n2N)CCCCC1 | 71.9* | nt | -4.8 | 7.0 | -1.1
O=C(NC1CC1)c1cccc2c1C(=O)c1ccc(N3CCC(N4CCCCC4)CC3)cc1S2(=O)=O | -5.5 | 40.8 | 16.8* | 1.0 | 1.9
CN1[C@H](C(=O)NC2Cc3ccccc3C2)[C@@H](CO)[C@@H]2Cn3c(ccc(C4=CCCC4)c3=O)[C@@H]21 | 4.2 | -0.2 | -7.3 | -6.5 | -3.6
CO[C@@H]1CN(C)C(=O)c2ccc(NC(C)=O)cc2OC[C@H](C)N(Cc2ccc(F)cc2)C[C@H]1C | nt | -0.5 | 6.2 | -29.0 | 0.7
CCC(C)(C)NC(=O)CN(C(=O)c1csnn1)c1ccccc1-c1ccccc1 | -0.5 | 42.9* | 1.6 | -6.4 | 4.4
Cc1nc(CSc2nsc(/C=C/N(C)C)c2C#N)cs1 | 26.0 | 0.1 | 4.9 | -2.7 | -0.5
O=[N+]([O-])c1ccc(CS(=O)(=O)c2ccc(Cl)cc2)cc1 | -1.2 | 0.0 | -2.7 | 10.4 | 4.9
COc1ccc(C#Cc2ccc3c(c2)O[C@H](CN(C)C(=O)Nc2cccc(OC)c2)[C@H](C)CN([C@H](C)CO)S3(=O)=O)cc1 | -0.2 | -0.2 | -3.1 | -1.8 | -0.3
SMILES | CASP6 VEID inh | FGF22 binding | SIRT5 inh | INS-1E GSIS act | ERAP1 inh
CCOC(=O)C1(CCOC)CCN(C2C3CC4CC(C3)CC2C4)CC1 (centres undefined) | nt | 43.3* | 1.2 | 0.9 | -1.1
O=C(CSc1n[nH]c(-c2ccccc2)n1)NCc1cccc(C(=O)O)c1 | 1.9 | 42.9* | -1.8 | 2.5 | 1.6
CCC(=O)NNC(=O)CCC(=O)Nc1ccc(C)cc1C | -3.0 | 43.4* | -1.9 | 5.5 | -5.3
CC(C)CC#Cc1ccc2c(c1)O[C@@H](CN(C)Cc1ccncc1)[C@H](C)CN([C@@H](C)CO)S2(=O)=O | 0.8 | -0.6 | 2.5 | -25.7 | 3.2
CC(C)NC(=O)Nc1ccc2c(c1)C(=O)N([C@@H](C)CO)C[C@@H](C)[C@@H](CN(C)C(=O)Nc1cccc3ccccc13)O2 | 45.7* | -0.2 | -0.7 | -7.1 | 2.1
O=C(NCC[C@@H]1CC[C@H](NC(=O)C2CC2)[C@H](CO)O1)c1cc(Cl)cc(Cl)c1 | -1.2 | 0.0 | 38.4* | 12.8 | 1.5
CCNC(=O)CSc1nnc(-c2cccs2)o1 | 2.8 | 0.1 | 17.8* | 8.7 | 5.2
CCNC(=O)[C@@H]1[C@@H](CO)[C@@H]2Cn3c(ccc(-c4ccccc4F)c3=O)[C@H]1N2Cc1cccnc1 | 1.3 | 0.1 | 1.9 | 3.6 | -2.5
C[C@H](CO)N1C[C@H](C)[C@H](CN(C)C(=O)c2ccccc2)Oc2cc(C#CC3(O)CCCC3)ccc2S1(=O)=O | -0.9 | 0.0 | 0.6 | -3.7 | 1.8
COc1ccc(S(=O)(=O)Nc2ccc3c(c2)C(=O)N([C@H](C)CO)C[C@@H](C)[C@H](CN(C)C(=O)C2CCCCC2)OCCCC[C@H](C)O3)cc1 | 4.2 | 0.3 | 8.5 | -30.5 | 1.5
O=C(C1Cc2ccccc2CN1S(=O)(=O)c1ccc(F)cc1)N1CCOCC1 (centres undefined) | -2.2 | 0.2 | 24.6* | 7.6 | 0.7
C[C@H](CO)N1C[C@H](C)[C@@H](CN(C)C(=O)Nc2ccc3c(c2)OCO3)Oc2ccc(NC(=O)Nc3ccc(C(F)(F)F)cc3)cc2CC1=O | -2.7 | -0.2 | -10.1 | -27.7 | 1.4
COCC(=O)NC[C@H]1[C@H](c2ccccc2)[C@@H](CO)N1C(C)=O | 1.1 | -0.1 | nt | 8.3 | 3.3
O=C(/C=C/c1cccc([N+](=O)[O-])c1)Nc1cccc(NC(=O)c2cccs2)c1 | -1.1 | 1.7* | 0.3 | 4.3 | 3.2
CCOc1ccc(C(=O)Nc2ccc(NC(=O)c3cccs3)cc2)cc1[N+](=O)[O-] | nt | nt | nt | 103.6* | nt
C[C@H](CO)N1C[C@H](C)[C@H](CN(C)CC2CCCCC2)Oc2ccc(NS(=O)(=O)c3ccc(F)cc3)cc2CC1=O | 2.1 | 0.0 | 9.6 | -4.0 | -1.1

Screening results as filed in PubChem.
